Bioassay records as filed in PubChem.
Platelet DG rel: inhibitors of platelet dense granule secretion, primary screen, cell-based, MLPCN, human platelets; human platelet-rich plasma, SFLLRN dense granule ATP release, luminescence; inhibition, %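 (compounds screened at 7.5 µM in platelet-rich plasma)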; actives 0.22% (n = 300,000); AID 1663, 2009;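 active means mean replicate score, as percent of positive control, at or above 50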
PPC-1+TRAIL kill: compounds killing PPC-1 cancer cells with TRAIL present, primary screen, TRAIL potentiator project, ATPLite luminescence, uHTS; PPC-1 cells + TRAIL, ATPLite viability luminescence; cell killing (% activity), % at 4 µM or 5 µM; actives 0.41% (n = 220,000); AID 1443, 2008;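 active means cell killing above 50% in the first pass at 4 µM, then a duplicate retest at 5 µM averaging 50% or more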
STAT3 inh: IL-6 driven STAT3 reporter inhibitors, primary screen, U3A cells, luciferase, luminescence, MLSCN library | IL-6 STAT3-luciferase reporter; host cell line lacks STAT1 | inhibition, % at 5.5 µM | actives 0.89% (n = 190,000) | AID 862, 2007;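 active means inhibition above the mean inhibition across all screened compounds plus 3 SD, cut at about 44% in these data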
STAT1 inh-1: STAT1 signaling inhibitors, primary screen, cell-based, HTS, luciferase reporter; NIH 3T3 STAT1-luciferase reporter, IFN-gamma, luminescence; inhibition, % at 5.5 µM; actives 0.35% (n = 200,000); AID 920, 2007;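 active means inhibition above a set limit, the mean inhibition across all tested compounds plus 3 SD, cut at about 34% in these data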
C8 TRAIL sens: viability loss with TRAIL in NB7+C8 cells, primary screen, TRAIL sensitizer project, cell-based, ATPlite luminescence; inhibition (viability loss, TRAIL sensitization), % at 10 µM; actives 1% (n = 360,000);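 active means compounds causing at least 50% loss of cell viability in the single-dose screen, relative to plate controls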
STAT1 inh-2: STAT1 signaling inhibitors, confirmation, cell-based, HTS, luciferase reporter. shares compounds with STAT1 inh-1. NIH 3T3 STAT1-luciferase reporter, IFN-gamma, luminescence. inhibition, % at 5.5 µM. actives 55% (n = 200). AID 1263, 2008;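 active means triplicate mean inhibition exceeding the hit cutoff computed for the primary STAT1 screen, cut at about 35% in these data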
NFkB inh: NF-kB reporter inhibitors, TNF-alpha stimulated, counter-screen for STAT1 inhibitor project, cell-based, HEK293T, luciferase luminescence | TNF-alpha induced | inhibition, % at 5.7 µM | shares compounds with STAT1 inh-1 | actives 30% (n = 200) | AID 1303, 2008;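 active means inhibition above the mean of solvent-only control wells plus 3 SD of those wells, cut at about 15% in these data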
STAT3 inh STAT1c: STAT3 reporter inhibition by STAT1 hits, counter-screen for STAT1 inhibitor project, U3A cells, luciferase, luminescence, triplicate; AID 1310, 2008; inhibition, % at 5.7 µM; shares compounds with STAT1 inh-1; actives 20% (n = 200); IL-6 STAT3 luciferase reporter; cells lacking STAT1;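 active means inhibition above the mean of solvent-only control wells plus 3 SD, set per campaign, cut at about 25% in these data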
Numbers stand for hits; – = inactive; · = no result given. This is a sample that favours compounds with a hit; in the whole collection about 1.6% have one here.

SMILES	Platelet DG rel	PPC-1+TRAIL kill	STAT3 inh	STAT1 inh-1	C8 TRAIL sens	STAT1 inh-2	NFkB inh	STAT3 inh STAT1c
CCOC(=O)N1CCN(C(=O)c2ccc3c(=O)n(-c4cc(OC)ccc4OC)c(=S)[nH]c3c2)CC1	–	–	–	48	–	–	–	–
Cc1ccc2cc3c(N)c(C(=O)N4CCOCC4)sc3nc2c1	–	–	–	–	–	·	·	·
Cc1ccc(/C=C2/SC(=S)N(CCCC(=O)Nc3ccc(O)cc3)C2=O)cc1	–	–	–	40	–	39	54	–
O=C(Nc1ccc(F)cc1F)c1ccc2c(c1)OCCO2	–	·	·	·	–	·	·	·
COc1ccc(-n2cc(-c3ccccc3)c3c(N4CCOCC4)ncnc32)cc1	–	–	–	44	–	–	–	–
O=C(NCCC1=CCCCC1)c1ccc(=O)oc1	–	–	–	–	–	·	·	·
OC[C@@H]1CN(Cc2cccs2)C[C@H](n2cnc3c(NC4CCC4)ncnc32)O1	·	·	·	·	–	·	·	·
CCOC(=O)N1CCN(C(=O)c2ccc(Cn3c(=S)[nH]c4cc(OCC)c(OCC)cc4c3=O)cc2)CC1	–	–	–	45	–	61	30	–
CCc1ccc(C(=O)Nc2nc(C)cs2)s1	–	·	·	·	–	·	·	·
O=C(CSc1ncccc1-c1nc2ccccc2[nH]1)NCc1ccco1	–	–	–	–	–	·	·	·
COc1ccc(-n2c(-c3ccc(Br)cc3)c[n+]3c2CCCCC3)cc1	–	–	–	40	–	–	–	–
CCCCCc1cc(=O)oc2c(C(CCN3CCCC(C)C3)c3cc(OC)c(OC)c(OC)c3)c(OC)cc(OC)c12 (centres undefined)	–	–	·	·	–	·	·	·
CS(=O)(=O)c1nc(-c2ccco2)cc(C(F)(F)F)n1	–	–	–	39	·	40	–	–
CCOC(=O)N1CCN(C(=O)c2ccc(Cn3c(=S)[nH]c4cc5c(cc4c3=O)OCO5)cc2)CC1	–	–	–	64	–	59	26	26
COc1ccccc1-c1cc(C(F)(F)F)nc(S(=O)(=O)CCCC(=O)Nc2cccnc2Cl)n1	·	–	–	43	–	41	–	–
CCCNC(=O)C1(C)CCCN(C(=O)c2ccccc2F)C1 (centres undefined)	·	·	·	·	–	·	·	·
CCc1ccc(NC(=O)c2cc(CC(C)C)on2)cc1	–	–	–	–	–	·	·	·
CCC(/C=C1\Sc2ccc(OC)cc2N1CC)=C\c1sc2ccc(OC)cc2[n+]1CCCS(=O)(=O)[O-]	–	–	–	41	–	–	–	–
COc1ccc(-c2cc(C(F)(F)F)nc(S(=O)(=O)CCCC(=O)Nc3cc(C)on3)n2)cc1OC	–	–	–	51	–	46	–	–
N#CC(C#N)=C(Nc1ccc(F)cc1)SCc1cccc(Br)c1	–	–	–	39	–	52	16	43
O=C(c1ccc(Cn2c(=S)[nH]c3ccccc3c2=O)cc1)N1CCN(c2ccccn2)CC1	–	–	–	44	–	35	–	27
Cc1ccc(C)c(C(O)c2ncc(-c3cccc(C(F)(F)F)c3)[nH]2)c1 (centres undefined)	·	·	·	·	–	·	·	·
CSc1ccccc1-c1nnc(-c2ccccc2)o1	–	–	–	–	–	·	·	·
COc1ccc(NC(=O)c2ccc(-c3ccccc3)cc2)cc1S(=O)(=O)N1CCOCC1	–	–	–	38	–	47	29	–
CCN(CC)c1ccc(NC(=O)COC(=O)/C=C/c2nc3ccccc3s2)cc1	–	–	–	–	–	·	·	·
SMILES	Platelet DG rel	PPC-1+TRAIL kill	STAT3 inh	STAT1 inh-1	C8 TRAIL sens	STAT1 inh-2	NFkB inh	STAT3 inh STAT1c
Cc1cccc(N2CC(O)(c3cccs3)[N+]3=C2CCCC3)c1C (centres undefined)	–	–	–	39	–	–	–	–
COc1ccc2c(c1OC)C(=O)N1c3ccccc3C(=O)N(c3ccccc3F)C21 (centres undefined)	–	–	–	48	–	41	–	30
CCCCN1C(=O)c2ccc(C(=O)NC3(C)CCS(=O)(=O)C3)cc2C1=O (centres undefined)	·	·	·	·	–	·	·	·
NC(Cc1ccc(Cl)cc1)c1csc(Nc2ccc(C(F)(F)F)cn2)n1 (centres undefined)	·	·	·	·	–	·	·	·
CCN(c1ccccc1)S(=O)(=O)c1ccc(OC)c(NC(=O)c2cccs2)c1	–	–	–	–	–	·	·	·
CCOC(=O)C(=CNc1ccc(NC2=NCC(C)S2)cc1)C(=O)OCC (centres undefined)	–	–	–	60	–	59	38	–
COc1ccc(CCNC(=O)Cn2c(=O)n(-c3cc(F)ccc3F)c(=O)c3sccc32)cc1OC	–	–	–	53	–	–	–	–
COc1ccc(CCNC(=O)Cn2c(=O)n(-c3ccc(F)cc3F)c(=O)c3sccc32)cc1OC	–	–	–	40	–	–	–	–
CCOC(=O)c1ccc(CC(=O)c2ccc(O)cc2O)o1	–	–	–	51	–	46	32	–
CCSc1ccccc1C(=O)Nc1cc(C)on1	–	–	–	–	–	·	·	·
COCCCNC(=O)c1cc(-c2cccnc2)nc2ccccc12	–	·	·	·	–	·	·	·
COc1cc2c(cc1OC)C(=O)C(Br)CC2 (centres undefined)	·	·	·	·	–	·	·	·
Cc1ccc(S(=O)(=O)Nc2ccc3nc(C)sc3c2)cc1	–	–	–	–	–	·	·	·
C/C(=N\NC(=O)c1nnn(-c2nonc2N)c1CN1CCC(C)CC1)c1ccc(Br)cc1	·	·	·	·	–	·	·	·
COc1ccccc1-c1cc(C(F)(F)F)nc(S(C)(=O)=O)n1	–	–	–	40	–	44	–	–
COc1ccc(CCNC(=O)Cn2c(=O)n(-c3ccc(F)cc3)c(=O)c3sccc32)cc1OC	–	–	–	50	–	35	–	–
CCCCn1nnnc1C(c1cc2ccccc2o1)N1CCN(c2ccncc2)CC1 (centres undefined)	·	·	·	·	–	·	·	·
CC(C)(C)OC(=O)C[C@H]1C/C=C\C[C@@H](CC(=O)NCCO)C(=O)N[C@H](C(C)(C)C)COC1=O	·	·	·	·	–	·	·	·
CCOC(=O)c1c(C)sc2c1N(C(=O)CCl)c1cc(Cl)ccc1S2	–	–	–	36	55	40	30	–
